# Source: PubChem BioAssay AID624040 (The Scripps Research Institute Molecular Screening Center, 2012)
# About 2,100 (0.58%) of roughly 360,000 compounds were called active. The entries come from a sample that favours actives as a whole. Values without a mark were called inactive.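 The calls were made as follows: active = inhibition above a per-plate cutoff, the mean of that plate's test compounds plus 3 SD (cut at about 27% in these data); inactive = the rest.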
# Biological target: Muscarinic acetylcholine receptor M5 (Homo sapiens) (UniProt P08912)
# Sequence (P08912 whole entry, looked up): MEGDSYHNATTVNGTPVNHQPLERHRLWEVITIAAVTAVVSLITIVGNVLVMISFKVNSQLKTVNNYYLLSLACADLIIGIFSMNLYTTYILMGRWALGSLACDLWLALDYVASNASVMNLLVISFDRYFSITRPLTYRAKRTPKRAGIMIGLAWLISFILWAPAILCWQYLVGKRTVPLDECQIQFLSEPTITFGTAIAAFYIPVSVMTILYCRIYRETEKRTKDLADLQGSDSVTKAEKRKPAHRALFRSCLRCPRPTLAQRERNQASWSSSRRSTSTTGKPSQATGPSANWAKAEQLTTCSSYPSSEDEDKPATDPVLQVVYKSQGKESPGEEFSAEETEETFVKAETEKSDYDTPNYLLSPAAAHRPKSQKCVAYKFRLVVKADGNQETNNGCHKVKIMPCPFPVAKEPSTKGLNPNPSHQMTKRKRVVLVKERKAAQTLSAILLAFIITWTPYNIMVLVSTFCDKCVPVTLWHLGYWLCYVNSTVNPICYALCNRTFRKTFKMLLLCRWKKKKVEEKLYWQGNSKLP
# Assay: CHRM5 blockers of acetylcholine calcium response – CHO cells, Fluo-8 calcium fluorescence, primary screen (AID 624040);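 also: 0% = acetylcholine EC80 with DMSO and 100% = DMSO without agonist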
# Conditions: CHO-hM5 cells, ACh EC80, at 3 µM, hits give high values
row,SMILES,inhibition
1,CCOC(=O)C1(c2ccccc2)CCN(CC(O)c2ccc(NC(C)=O)cc2)CC1 (stereo not given),11.2%
2,CCn1cc(CN2CCCC(C(=O)c3cccc(C(F)(F)F)c3)C2)cn1 (stereo not given),12.4%
3,CC1CCCN1CCC(C(N)=O)(c1ccccc1)c1ccccc1 (stereo not given),99.5% (active)
4,CC1CCCCN1Cc1cccnc1 (stereo not given),12.5%
5,O=C(Cc1ccccc1)N1CCN(C2CCCCCC2)CC1,0.09%
6,Cc1ncoc1C(=O)NCC1=C(c2cccc3ccccc23)C[C@@H]2CC[C@H]1N2Cc1ccco1,-3.17%
7,COc1ccc2c(c1O)-c1cccc3c1[C@@H](C2)N(C)CC3,-4.83%
8,CNC(=S)N/N=C1\C2CN3CCN(C2)CC1(c1ccccc1)C3,3.28%
9,Cc1ccc(-c2nn(CCC#N)cc2C(=O)O)cc1C,1.31%
10,Nc1ccc(C(=O)N/N=C2/CN3CCC2CC3)cc1,6.34%
11,COC(=O)C[C@H]1CC[C@H]2NC[C@@H](O)COC[C@@H]2O1,7.66%
12,COC1=CC=C2[C@H]3Cc4ccc(OC)c5c4[C@@]2(CCN3C)C1O5 (stereo not given in full),-5.74%
13,CCCCCCCCCCCCn1ccc(=N)cc1,33.9% (active)
14,COc1ccc(C2C=C(C)Oc3c2c(=O)oc2ccccc32)cc1OC (stereo not given),2.6%
15,CC[N+]1(C)CCCC(OC(=O)C(O)(c2ccccc2)c2ccccc2)C1 (stereo not given),98.3% (active)
16,CCCC(C)n1[nH]c(=O)c2c1NC(=O)CSC2c1ccc(OC)c(OC)c1 (stereo not given),7.43%
17,O=c1c2ccccc2nc(/C=C/c2ccco2)n1-c1ccccc1O,3.76%
18,Oc1cc2c(cc1CN1CCN(c3ccccc3)CC1)OCO2,15.7%
19,CCCC[N+]1(C)C2CC(OC(=O)C(CO)c3ccccc3)CC1C1OC12 (stereo not given),73.3% (active)
20,CC1C2Cn3c(nc4ccccc43)C1N(C)O2 (stereo not given),0.97%
